Our source for the composite z-score and z-score values is PubChem BioAssay.

The source made the active and inactive calls.

Test [1] in a line: small molecules captured by biotinylated probe aFSTL3 – biochemical, small-molecule microarray, fluorescence 635/667, stem cell growth factor project, primary screen (AID 1064).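 Also: measures binding of the biotinylated anti-FSTL3 antibody to printed compounds.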 Particulars: higher = more signal.
Test [2] is described as follows: binders from COS7 lysate, DM2A8 probe, primary screen, torsin A project, cell lysate, small-molecule microarray, fluorescence 635/667 (AID 1065). Conditions: higher = more signal, COS7 lysate expressing mutant human TOR1A.
Test [3] is described as follows: small molecules captured by biotinylated probe aFGF2 – biochemical, small-molecule microarray, fluorescence 635/667, stem cell growth factor project, primary screen (AID 1067).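 Also: measures binding of biotinylated aFGF2 protein to printed compounds on slides; z-score merges feature fluorescence and signal-to-noise across triplicate slides.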 Conditions: higher = more signal.
Test [4] can be described thus: small molecules captured by biotinylated probe aFGF10 – biochemical, small-molecule microarray, fluorescence 635/667, stem cell growth factor project, primary screen (AID 1071).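 Also: score merges 667 nm spot intensity and signal to noise from triplicate slides.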 Conditions: higher = more signal.
In test [5] the target is Neurogenic locus notch homolog protein 2 (Homo sapiens) (UniProt Q04721). The test is described as follows: small molecules binding Notch2 protein – biochemical, small-molecule microarray, 635 nm fluorescence, stem cell growth factors, primary screen (AID 1073). Particulars: higher = more signal.
Test [6] deals with Pro-neuregulin-1, membrane-bound isoform (Homo sapiens) (UniProt Q02297). The test is described as follows: small molecules binding neuregulin-1 protein – biochemical, small-molecule microarray, fluorescence 635/667, psychiatric disease protein project, primary screen (AID 1075).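 Also: score combines 667 nm spot fluorescence with signal to noise.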 Particulars: NRG1 binding, 635 nm fluorescence, higher = more signal.
Test [7] concerns Neuregulin-1 EGF-like domain. The test can be described thus: small molecules binding NRG1 EGF domain – biochemical, small-molecule microarray, 635 nm fluorescence, primary screen (AID 1081).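 Also: binding of the protein to compounds printed on small-molecule microarray slides.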 Conditions: higher = more signal.
The nature of test [8]: FRG1 expression reporter modulators in myotubes – cell-based, C2C12 myotubes, firefly/Renilla luciferase, luminescence, FRG1 inhibition for FSHD, primary screen (AID 1084). Conditions: FRG1 promoter luciferase, higher = more signal, called active from +8 up or from −8 down.
Test [9] is described as follows: small molecules captured by biotinylated probe aFST – biochemical, small-molecule microarray, fluorescence 635/667, stem cell growth factor project, primary screen (AID 1086).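 Also: score merges 667 nm fluorescence with signal-to-noise of each printed compound spot.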 Conditions: higher = more signal.
Test [10] is described as follows: binders of probe aHhip on microarray, primary screen, stem cell growth factor project, biochemical, small-molecule microarray, fluorescence 635/667 (AID 1087).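 Also: score merges spot fluorescence at 667nm with spot signal to noise ratio.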 Conditions: higher = more signal.
The test system of test [11] is PRMT1 (protein arginine N-methyltransferase 1). The test can be described thus: small molecules binding arginine methyltransferase PRMT1 – biochemical, small-molecule microarray, 635 nm fluorescence, primary screen (AID 1088).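 Also: binding of Prmt1 protein to compounds spotted on small-molecule microarray slides.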 Conditions: higher = more signal.
Test [12] can be described thus: growth effects on S. cerevisiae YJM789 – YJM789 clinical isolate, OD600, 24 h, basal, primary screen (AID 1089).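 Also: growth of clinical yeast isolate S. cerevisiae YJM 789 seeded 1000 cells per well; test concentration not given here.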 Conditions: higher = more signal, called active from +8 up or from −8 down.
A short description of test [13]: S. pombe growth modifiers, basal conditions – strain 972, OD600, 24 h, no modulator, primary screen (AID 1090).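 Also: basal condition with compound alone and no growth modifier present; test concentration not given here.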 Conditions: S. pombe 972 growth, higher = more signal, called active from +8 up or from −8 down.
The nature of test [14]: budding yeast growth modifiers under rapamycin – strain BY4716, OD600, 96 h, primary screen (AID 1091). Also: test concentration not given here. Particulars: S. cerevisiae BY4716 + rapamycin, higher = more signal, called active from +8 up or from −8 down.
For test [15], the target named is Torsin-1A-interacting protein 2 (Homo sapiens) (UniProt Q8NFQ8). The test is described as follows: small molecules binding lysate-expressed LULL1 – cell lysate, human LULL1 lysate, 635/667 nm fluorescence, primary screen (AID 1092).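 Also: score merges per-feature 667 nm fluorescence with signal-to-noise.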 Conditions: small-molecule microarray, hLULL1 lysate binding, 635 nm fluorescence; higher = more signal.
Test [16] in a line: optical density change of DRC41 E. coli – strain DRC41, OD650, 24 h, E. coli filamentation project, primary screen (AID 1093).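 Also: MC1000 strain lacking acrAB efflux and sulA so SOS filamentation is blocked; test concentration not given here.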 Conditions: E. coli DRC41 growth, higher = more signal, called active from +8 up or from −8 down.
Test [17] can be described thus: probe aLefty2 binding to arrayed compounds – biochemical, biotinylated probe, 635/667 nm fluorescence, primary screen (AID 1094).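 Also: score merges spot fluorescence near 667 nm with spot signal-to-noise ratio.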 Conditions: small-molecule microarray, higher = more signal.
In test [18] the test system is Noggin (protein binding on small-molecule microarray). The test can be described thus: small molecules binding Noggin protein – biochemical, 635/667 nm fluorescence, primary screen (AID 1095).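 Also: score merges 667 nm feature fluorescence with signal to noise over triplicate slides.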 Conditions: 635 nm fluorescence, higher = more signal.
Test [19] has as its target Neurogenic locus notch homolog protein 3 (Homo sapiens) (UniProt Q9UM47). The test is described as follows: small molecules binding NOTCH3 protein – biochemical, 635/667 nm fluorescence, primary screen (AID 1096). Conditions: small-molecule microarray, 635 nm fluorescence, higher = more signal.
Test [20] can be described thus: probe aEGFR binding to arrayed compounds – biochemical, biotinylated probe, 635/667 nm fluorescence, primary screen (AID 1097).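 Also: probe is a biotinylated anti-EGFR antibody binding compounds printed on slides; score combines fluorescence near 667 nm and signal to noise of each spot.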 Conditions: small-molecule microarray, higher = more signal.

Neurogenic locus notch homolog protein 3 (Homo sapiens), sequence (Q9UM47 whole entry, looked up): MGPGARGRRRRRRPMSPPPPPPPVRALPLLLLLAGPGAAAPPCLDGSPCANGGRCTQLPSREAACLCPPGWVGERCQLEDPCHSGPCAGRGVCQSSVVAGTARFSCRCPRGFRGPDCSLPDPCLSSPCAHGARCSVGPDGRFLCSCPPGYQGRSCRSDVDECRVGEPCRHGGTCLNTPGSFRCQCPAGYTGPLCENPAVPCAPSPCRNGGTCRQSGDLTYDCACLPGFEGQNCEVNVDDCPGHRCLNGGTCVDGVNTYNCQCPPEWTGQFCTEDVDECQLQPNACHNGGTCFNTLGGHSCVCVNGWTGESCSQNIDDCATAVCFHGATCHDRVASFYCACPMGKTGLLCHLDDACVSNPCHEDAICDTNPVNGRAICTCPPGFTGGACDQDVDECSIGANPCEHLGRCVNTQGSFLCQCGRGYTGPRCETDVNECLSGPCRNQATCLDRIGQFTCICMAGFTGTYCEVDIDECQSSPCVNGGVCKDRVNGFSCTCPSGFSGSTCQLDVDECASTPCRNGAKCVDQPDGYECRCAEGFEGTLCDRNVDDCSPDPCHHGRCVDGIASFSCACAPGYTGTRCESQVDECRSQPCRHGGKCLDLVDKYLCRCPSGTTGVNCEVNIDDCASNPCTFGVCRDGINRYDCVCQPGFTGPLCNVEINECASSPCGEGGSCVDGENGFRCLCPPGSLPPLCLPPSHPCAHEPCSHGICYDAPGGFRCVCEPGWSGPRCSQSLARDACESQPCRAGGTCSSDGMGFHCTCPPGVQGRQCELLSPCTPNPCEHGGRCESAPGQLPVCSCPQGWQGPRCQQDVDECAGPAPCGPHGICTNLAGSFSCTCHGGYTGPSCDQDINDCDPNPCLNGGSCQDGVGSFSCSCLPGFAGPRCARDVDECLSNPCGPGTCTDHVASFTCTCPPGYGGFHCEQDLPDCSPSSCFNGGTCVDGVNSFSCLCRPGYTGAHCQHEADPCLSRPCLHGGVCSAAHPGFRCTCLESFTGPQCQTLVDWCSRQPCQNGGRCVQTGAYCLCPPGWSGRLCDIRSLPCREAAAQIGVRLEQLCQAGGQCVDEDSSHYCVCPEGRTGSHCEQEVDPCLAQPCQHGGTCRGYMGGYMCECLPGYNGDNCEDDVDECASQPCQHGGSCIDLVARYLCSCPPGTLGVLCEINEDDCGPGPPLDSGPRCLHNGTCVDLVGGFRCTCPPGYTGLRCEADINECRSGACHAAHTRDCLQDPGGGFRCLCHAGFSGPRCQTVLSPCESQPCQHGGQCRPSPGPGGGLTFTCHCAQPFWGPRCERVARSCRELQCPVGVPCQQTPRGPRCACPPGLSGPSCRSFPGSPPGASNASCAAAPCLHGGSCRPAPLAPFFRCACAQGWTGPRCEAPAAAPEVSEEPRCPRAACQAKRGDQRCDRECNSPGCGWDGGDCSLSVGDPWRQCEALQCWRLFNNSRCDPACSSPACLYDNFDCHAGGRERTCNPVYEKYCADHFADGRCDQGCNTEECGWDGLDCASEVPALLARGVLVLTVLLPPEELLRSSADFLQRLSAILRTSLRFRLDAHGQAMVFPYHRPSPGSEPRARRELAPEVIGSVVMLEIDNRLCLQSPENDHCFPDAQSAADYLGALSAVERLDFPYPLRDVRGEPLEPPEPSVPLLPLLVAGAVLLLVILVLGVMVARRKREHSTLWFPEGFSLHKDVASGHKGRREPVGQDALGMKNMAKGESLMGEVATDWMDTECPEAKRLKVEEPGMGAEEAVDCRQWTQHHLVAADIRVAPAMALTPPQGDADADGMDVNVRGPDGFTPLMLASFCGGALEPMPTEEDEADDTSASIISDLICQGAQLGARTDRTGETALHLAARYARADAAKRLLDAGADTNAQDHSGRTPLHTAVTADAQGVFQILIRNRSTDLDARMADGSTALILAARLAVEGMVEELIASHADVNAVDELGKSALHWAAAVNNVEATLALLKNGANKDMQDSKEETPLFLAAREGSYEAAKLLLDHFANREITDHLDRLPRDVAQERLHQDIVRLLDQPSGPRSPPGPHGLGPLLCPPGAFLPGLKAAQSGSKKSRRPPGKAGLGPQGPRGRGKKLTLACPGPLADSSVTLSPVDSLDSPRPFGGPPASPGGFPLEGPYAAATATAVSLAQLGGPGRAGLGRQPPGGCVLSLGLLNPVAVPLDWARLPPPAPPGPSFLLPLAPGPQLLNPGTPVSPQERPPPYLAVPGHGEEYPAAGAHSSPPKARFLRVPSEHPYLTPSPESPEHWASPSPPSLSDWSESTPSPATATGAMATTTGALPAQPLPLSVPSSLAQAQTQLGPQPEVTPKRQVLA
Pro-neuregulin-1, membrane-bound isoform (Homo sapiens), sequence (Q02297 whole entry, looked up, the tested form may be a part, canonical isoform): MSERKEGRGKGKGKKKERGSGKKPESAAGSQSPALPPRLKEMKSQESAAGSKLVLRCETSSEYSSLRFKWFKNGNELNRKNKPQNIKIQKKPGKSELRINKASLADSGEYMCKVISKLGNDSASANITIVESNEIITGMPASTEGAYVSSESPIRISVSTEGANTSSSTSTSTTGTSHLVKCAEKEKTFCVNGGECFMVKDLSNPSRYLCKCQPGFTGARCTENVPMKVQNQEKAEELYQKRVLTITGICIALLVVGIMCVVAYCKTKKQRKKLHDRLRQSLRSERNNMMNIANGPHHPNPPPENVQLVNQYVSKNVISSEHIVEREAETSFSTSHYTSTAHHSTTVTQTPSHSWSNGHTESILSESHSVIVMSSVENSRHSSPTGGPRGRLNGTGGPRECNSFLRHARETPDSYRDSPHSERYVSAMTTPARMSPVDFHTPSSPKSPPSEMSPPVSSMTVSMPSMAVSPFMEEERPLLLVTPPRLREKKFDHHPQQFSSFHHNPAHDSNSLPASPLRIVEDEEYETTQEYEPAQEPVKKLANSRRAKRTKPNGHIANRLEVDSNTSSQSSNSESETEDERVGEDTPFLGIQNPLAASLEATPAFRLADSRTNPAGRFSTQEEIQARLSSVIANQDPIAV
Torsin-1A-interacting protein 2 (Homo sapiens), sequence (Q8NFQ8 whole entry, looked up): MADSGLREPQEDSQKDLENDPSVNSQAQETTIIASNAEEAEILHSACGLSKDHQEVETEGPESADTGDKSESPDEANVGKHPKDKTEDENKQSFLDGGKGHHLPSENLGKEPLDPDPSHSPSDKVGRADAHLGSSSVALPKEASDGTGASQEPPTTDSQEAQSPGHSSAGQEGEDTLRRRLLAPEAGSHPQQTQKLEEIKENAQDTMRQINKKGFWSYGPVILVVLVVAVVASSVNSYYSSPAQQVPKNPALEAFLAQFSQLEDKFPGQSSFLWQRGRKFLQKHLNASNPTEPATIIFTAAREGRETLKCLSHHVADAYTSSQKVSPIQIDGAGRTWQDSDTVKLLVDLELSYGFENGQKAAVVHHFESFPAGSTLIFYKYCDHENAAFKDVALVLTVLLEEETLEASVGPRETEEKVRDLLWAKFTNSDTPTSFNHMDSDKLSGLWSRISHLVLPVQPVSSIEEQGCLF

On to `C=C(CCCC)/C(=C/C[C@@H](OC(C)=O)c1cccc(OCCO)c1)c1cc(C(=O)OC)ccc1OC`, for which the composite z-score is 0.289 in test [1]; -0.0739 in test [2]; -0.14 in test [3]; 0.222 in test [4]; 0.0199 in test [5]; 0.361 in test [6]. Moreover, the composite z-score is 0.31 in test [7]; -0.0258 in test [9]; -0.0618 in [10]; 1.57 in test [11]; 0.709 in test [15]; -0.0524 in test [17]. Also, the composite z-score in test [18] is 0.656; in test [19], 0.0716; in test [20], -0.0698. Also, the z-score in test [8] was 0.942 (inactive); in test [12], -0.397 (inactive); in [13], 0.86 (inactive); in [14], -0.709 (inactive); in [16] it was 0.236 (inactive).

For the molecule `COCCOC(=O)N1C(=O)[C@@]2(c3cc(C#CCC(C(=O)OC)C(=O)OC)ccc31)[C@H](C(N)=O)[C@H]1C(=O)O[C@H](c3ccccc3)[C@H](c3ccccc3)N1[C@@H]2c1ccccc1OCCO`, the composite z-score in [1] is -0.453; in test [2], -0.413; in [3], -0.152; in test [4] it was 0.47; in [5], 0.937; in test [6] it was 0.555. Also, the composite z-score in test [7] is 1.19; in test [9] it was 0.6; in test [10], -0.0618; in [11] it was 1.55; in test [15], 1.89; in test [17], -0.204. For the same molecule, the figures for the composite z-score in test [18], in test [19] and in [20] were 1.56, 1.06 and -0.0661, respectively. The z-score is -1.3 (inactive) in [8]; -2.36 (inactive) in test [12]; -1.12 (inactive) in test [13]; 2.65 (inactive) in test [14]; 0.533 (inactive) in test [16].

Take `COCCOC(=O)N1C(=O)[C@@]2(c3cc(C#CCC(C(=O)OC)C(=O)OC)ccc31)[C@H](C(=O)N1CCc3cc(OC)c(OC)cc3C1)[C@H]1C(=O)O[C@H](c3ccccc3)[C@H](c3ccccc3)N1[C@@H]2c1ccccc1OCCO`: the composite z-score in test [1] was -0.308; in test [2], 0.399; in test [3], -0.0608; in test [4], 0.375; in test [5], 1.44; in test [6] it was 0.875. The composite z-score in test [7] was 1.22; in [9], 0.651; in test [10], -0.204; in test [11], 1.53; in test [15], 2.34; in test [17], -0.0754. The composite z-score in [18] came out at 1.76; in test [19], 1.01; in test [20], 0.0209. For the same molecule, the z-score in [8] was -0.223 (inactive); in [12], 1.32 (inactive); in [13], 1.02 (inactive); in test [14], 4.36 (inactive); in test [16], 1.09 (inactive).

In the case of `COCCCNC(=O)[C@@]1(Cc2ccccc2I)c2ccccc2C(=O)N(Cc2ccccc2OC)[C@H]1c1ccc(CO)cc1`, the composite z-score is 0.841 in test [1]; 0.32 in test [2]; 0.096 in test [3]; 0.655 in [4]; -1.09 in [5]; 1.3 in test [6]. Besides, the composite z-score in test [7] was 1.3; in [9] it was -0.523; in test [10] it was -0.195; in test [11], 1.56; in test [15], 2.77; in test [17] it was -0.142. In addition, the values for the composite z-score in [18], in test [19] and in [20] were -1.22, -0.625 and -0.331, respectively. For the same molecule, the z-score in test [8] is -2.86 (inactive); in test [12] it was 0.634 (inactive); in test [13], 0.248 (inactive); in test [14], 1.07 (inactive); in test [16], 0.62 (inactive).

With `C=CCNC(=O)[C@@H]1[C@H]2C(=O)O[C@H](c3ccccc3)[C@H](c3ccccc3)N2[C@H](c2ccc(OCCO)cc2)[C@@]12C(=O)Nc1ccc(C#CCNC(N)=O)cc12`, the composite z-score in test [1] was 0.18; in test [2], -0.262; in [3], -0.22; in test [4] it was 0.169; in [5], -1.01; in test [6], 0.43. The composite z-score in [7] is 0.184; in [9] it was 0.675; in test [10] it was -0.191; in test [11], 0.872; in [15], 1.8; in [17], -0.0368. Further, the values for the composite z-score in test [18], in [19] and in test [20] were 0.216, 0.266 and -0.182, respectively. Also, the z-score is 0.243 (inactive) in test [8]; 0.696 (inactive) in test [12]; -0.279 (inactive) in [13]; 1.92 (inactive) in test [14]; 0.0528 (inactive) in [16].

Consider `Cc1ccc(S[C@]2(C(=O)NCC(C)C)CC(=O)N(C(C)C)[C@@H]2c2ccc(CO)cc2I)cc1`, for which the composite z-score was 1.12 in [1]; 1.39 in test [2]; 0.0519 in test [3]; -0.41 in test [4]; -0.365 in [5]; 1.18 in test [6]. Moreover, the composite z-score in test [7] is -0.569; in [9] it was 0.161; in test [10], 0.0327; in test [11], 1.53; in test [15], 0.979; in [17], 0.0968. For the same molecule, the composite z-score in test [18] is -1.6; in test [19] it was -0.0735; in test [20], -0.127. In addition, the z-score was -0.999 (inactive) in test [8]; -1.68 (inactive) in test [12]; -2.56 (inactive) in test [13]; -0.0302 (inactive) in test [14]; 0.97 (inactive) in [16].

As for `COCCOC(=O)N1C(=O)[C@@]2(c3cc(C#CCCO)ccc31)[C@H](c1ccc(O)cc1)N1[C@H](c3ccccc3)[C@H](c3ccccc3)OC(=O)[C@H]1[C@@H]2C(=O)NC[C@H](O)c1ccccc1`, the composite z-score in test [1] was -0.0825; in test [2] it was 0.332; in [3], -0.0271; in [4], 0.589; in [5], 0.163; in [6], 1.25. For the same molecule, the composite z-score in test [7] was 1.29; in test [9], 0.0962; in [10], -0.0645; in [11], 1.53; in test [15] it was 2.15; in [17], -0.195. Besides, the composite z-score in [18] is 0.697; in test [19], 1.03; in test [20] it was -0.103. Also, the z-score in [8] was -1.69 (inactive); in [12], 1.08 (inactive); in test [13] it was 0.933 (inactive); in test [14], 3.26 (inactive); in test [16], 1.76 (inactive).

As to `COc1c(C)cc(-c2nc(-c3ccccc3)c3c(c2C)CO[Si]3(C(C)C)C(C)C)cc1C`, the composite z-score in test [1] is -0.24; in test [2] it was 0.428; in test [3], -0.134; in test [4], 0.146; in test [5], 0.442; in test [6], -0.0636. For the same molecule, the composite z-score was -0.104 in test [7]; 0.0724 in test [9]; -0.0994 in test [10]; 0.114 in [11]; 0.254 in test [15]; 0.074 in [17]. Also, the results for the composite z-score in [18], in test [19] and in test [20] were 0.323, 0.566 and -0.0068, respectively. In addition, the z-score was 0.232 (inactive) in test [8]; 0.687 (inactive) in test [12]; 0.104 (inactive) in [13]; -0.191 (inactive) in [14]; -1.59 (inactive) in [16].

As for `COC(=O)[C@@]1(Cc2ccccc2)[C@H]2c3cc(C(=O)N(C)C)n(Cc4nc5ccccc5[nH]4)c3C[C@H]2CN1C(=O)c1ccccc1`, the composite z-score amounted to 1.1 in test [1]; 1.08 in test [2]; 0.214 in test [3]; 0.572 in test [4]; 1.77 in [5]; 2.12 in test [6]. Besides, the composite z-score in test [7] was 1.33; in test [9] it was 1.37; in test [10], -0.315; in test [11] it was 0.964; in test [15], 3.5; in test [17] it was 0.718. Also, the composite z-score in [18] was -0.307; in [19], 1.06; in [20], 0.135. Also, the z-score in test [8] is -1.3 (inactive); in [12] it was -0.895 (inactive); in [13], 0.338 (inactive); in [14], -0.678 (inactive); in test [16] it was 0.914 (inactive).
